A number with no mark means an inactive call.
Each target was assayed with OC1CN(Cc2sccc12)C(=O)CCl (assay: log2 ratio of Biotin-Ahx-Ub-VS probe labelling (compound/DMSO); higher = less target engagement, active = hit call of the paper (q ≤ 0.05, log2 ratio ≤ -1)). Conditions: compound concentration: 50uM; treatment time: 3 h.
Protocol: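 Round 2 competitive ABPP in HEK293T lysate. Purified HTC-D2B compounds were tested at 50 and 200 µM for 3 h, followed by Biotin-Ahx-Ub-VS enrichment and diaPASEF LC-MS/MS. Values are the average log2 ratio (compound/DMSO) from an unpaired t-test (n=3 treated, n=26 DMSO).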

Sequence of UniProt Q5T2D3 (Q5T2D3 whole entry): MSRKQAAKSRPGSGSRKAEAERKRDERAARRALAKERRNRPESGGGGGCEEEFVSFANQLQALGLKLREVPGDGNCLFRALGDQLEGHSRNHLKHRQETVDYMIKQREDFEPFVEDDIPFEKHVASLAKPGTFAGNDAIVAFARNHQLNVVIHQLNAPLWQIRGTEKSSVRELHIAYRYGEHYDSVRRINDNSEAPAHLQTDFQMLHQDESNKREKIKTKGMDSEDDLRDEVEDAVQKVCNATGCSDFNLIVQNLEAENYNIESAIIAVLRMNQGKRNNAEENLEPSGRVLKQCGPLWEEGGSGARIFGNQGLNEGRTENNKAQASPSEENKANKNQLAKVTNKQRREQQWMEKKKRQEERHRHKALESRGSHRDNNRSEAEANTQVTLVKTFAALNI
Sequence of UniProt P62068 (P62068 whole entry): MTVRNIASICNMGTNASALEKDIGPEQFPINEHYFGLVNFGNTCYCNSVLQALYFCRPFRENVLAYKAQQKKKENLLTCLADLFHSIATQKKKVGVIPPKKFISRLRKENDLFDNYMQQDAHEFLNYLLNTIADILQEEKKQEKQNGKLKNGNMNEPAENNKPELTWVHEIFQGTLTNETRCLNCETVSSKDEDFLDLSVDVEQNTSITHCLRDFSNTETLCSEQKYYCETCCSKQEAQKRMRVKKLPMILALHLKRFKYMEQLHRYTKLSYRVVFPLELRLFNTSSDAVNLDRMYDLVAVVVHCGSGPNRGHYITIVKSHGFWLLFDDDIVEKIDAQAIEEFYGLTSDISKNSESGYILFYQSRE
Sequence of UniProt Q70EL2 (Q70EL2 whole entry): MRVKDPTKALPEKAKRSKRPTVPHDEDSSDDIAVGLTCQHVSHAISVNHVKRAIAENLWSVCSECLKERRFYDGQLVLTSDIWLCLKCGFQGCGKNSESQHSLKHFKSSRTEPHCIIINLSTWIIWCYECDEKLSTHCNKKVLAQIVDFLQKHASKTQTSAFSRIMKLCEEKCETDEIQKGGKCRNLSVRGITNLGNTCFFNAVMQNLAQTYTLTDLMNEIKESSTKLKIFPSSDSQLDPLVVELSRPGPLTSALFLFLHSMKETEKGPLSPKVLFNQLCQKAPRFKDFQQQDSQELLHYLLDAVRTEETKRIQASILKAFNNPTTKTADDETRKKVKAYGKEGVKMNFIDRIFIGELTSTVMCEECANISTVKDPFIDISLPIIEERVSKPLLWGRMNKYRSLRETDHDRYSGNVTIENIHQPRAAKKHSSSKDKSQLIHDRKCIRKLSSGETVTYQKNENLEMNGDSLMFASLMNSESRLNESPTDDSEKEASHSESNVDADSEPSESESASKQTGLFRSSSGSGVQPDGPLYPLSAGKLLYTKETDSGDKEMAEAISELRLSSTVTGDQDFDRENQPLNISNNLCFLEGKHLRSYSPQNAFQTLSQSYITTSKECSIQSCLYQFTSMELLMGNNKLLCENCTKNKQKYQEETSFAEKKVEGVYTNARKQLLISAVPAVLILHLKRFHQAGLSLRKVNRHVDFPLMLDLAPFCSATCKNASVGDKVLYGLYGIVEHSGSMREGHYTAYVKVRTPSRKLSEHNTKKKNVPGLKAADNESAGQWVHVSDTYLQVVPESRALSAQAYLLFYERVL
Sequence of UniProt Q9UGI0 (Q9UGI0 whole entry): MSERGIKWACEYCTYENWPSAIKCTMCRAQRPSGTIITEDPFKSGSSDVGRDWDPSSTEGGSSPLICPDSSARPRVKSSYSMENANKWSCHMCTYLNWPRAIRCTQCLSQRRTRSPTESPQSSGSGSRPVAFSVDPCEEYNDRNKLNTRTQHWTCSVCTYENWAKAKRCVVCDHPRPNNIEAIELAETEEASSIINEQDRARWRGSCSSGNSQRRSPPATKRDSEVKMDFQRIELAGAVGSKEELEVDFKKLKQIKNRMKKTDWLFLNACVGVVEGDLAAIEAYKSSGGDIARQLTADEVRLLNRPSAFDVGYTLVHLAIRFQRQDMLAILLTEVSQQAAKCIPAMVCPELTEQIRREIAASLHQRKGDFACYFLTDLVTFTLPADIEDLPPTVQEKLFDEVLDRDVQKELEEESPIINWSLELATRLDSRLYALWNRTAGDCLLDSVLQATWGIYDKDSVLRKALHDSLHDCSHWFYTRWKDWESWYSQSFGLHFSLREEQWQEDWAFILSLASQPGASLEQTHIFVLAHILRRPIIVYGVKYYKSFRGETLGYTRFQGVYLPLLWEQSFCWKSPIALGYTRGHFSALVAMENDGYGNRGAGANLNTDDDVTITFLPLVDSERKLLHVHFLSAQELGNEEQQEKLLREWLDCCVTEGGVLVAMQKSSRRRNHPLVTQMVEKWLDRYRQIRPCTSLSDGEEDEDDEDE
Sequence of UniProt Q92560 (Q92560 whole entry): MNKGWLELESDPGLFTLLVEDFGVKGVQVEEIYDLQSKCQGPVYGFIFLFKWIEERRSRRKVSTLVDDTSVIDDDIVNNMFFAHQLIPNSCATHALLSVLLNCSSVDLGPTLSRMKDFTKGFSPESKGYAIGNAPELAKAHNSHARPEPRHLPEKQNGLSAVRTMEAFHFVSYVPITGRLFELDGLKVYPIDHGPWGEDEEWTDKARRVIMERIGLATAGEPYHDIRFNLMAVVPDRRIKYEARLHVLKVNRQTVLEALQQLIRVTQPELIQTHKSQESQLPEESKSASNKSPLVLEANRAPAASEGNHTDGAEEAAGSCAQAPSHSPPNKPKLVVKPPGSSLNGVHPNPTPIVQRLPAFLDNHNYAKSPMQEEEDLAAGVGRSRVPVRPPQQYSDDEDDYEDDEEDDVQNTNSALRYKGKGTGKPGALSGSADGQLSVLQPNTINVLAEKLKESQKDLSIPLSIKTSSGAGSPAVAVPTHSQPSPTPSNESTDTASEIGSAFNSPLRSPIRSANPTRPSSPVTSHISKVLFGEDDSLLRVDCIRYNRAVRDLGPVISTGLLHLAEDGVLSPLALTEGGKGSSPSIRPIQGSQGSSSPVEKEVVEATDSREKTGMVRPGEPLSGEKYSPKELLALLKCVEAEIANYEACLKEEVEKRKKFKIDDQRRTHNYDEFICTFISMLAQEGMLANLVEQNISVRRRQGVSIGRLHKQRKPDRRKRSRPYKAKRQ
Sequence of UniProt O00303 (O00303 whole entry): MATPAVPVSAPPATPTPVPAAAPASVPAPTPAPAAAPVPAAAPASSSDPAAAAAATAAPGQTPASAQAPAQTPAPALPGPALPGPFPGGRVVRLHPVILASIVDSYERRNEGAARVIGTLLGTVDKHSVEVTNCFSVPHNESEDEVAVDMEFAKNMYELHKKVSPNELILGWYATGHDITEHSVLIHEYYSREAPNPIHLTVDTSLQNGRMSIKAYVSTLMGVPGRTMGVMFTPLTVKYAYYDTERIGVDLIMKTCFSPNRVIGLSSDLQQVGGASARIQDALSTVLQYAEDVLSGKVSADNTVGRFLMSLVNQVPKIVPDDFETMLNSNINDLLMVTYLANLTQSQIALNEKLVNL
Sequence of UniProt Q6GQQ9 (Q6GQQ9 whole entry): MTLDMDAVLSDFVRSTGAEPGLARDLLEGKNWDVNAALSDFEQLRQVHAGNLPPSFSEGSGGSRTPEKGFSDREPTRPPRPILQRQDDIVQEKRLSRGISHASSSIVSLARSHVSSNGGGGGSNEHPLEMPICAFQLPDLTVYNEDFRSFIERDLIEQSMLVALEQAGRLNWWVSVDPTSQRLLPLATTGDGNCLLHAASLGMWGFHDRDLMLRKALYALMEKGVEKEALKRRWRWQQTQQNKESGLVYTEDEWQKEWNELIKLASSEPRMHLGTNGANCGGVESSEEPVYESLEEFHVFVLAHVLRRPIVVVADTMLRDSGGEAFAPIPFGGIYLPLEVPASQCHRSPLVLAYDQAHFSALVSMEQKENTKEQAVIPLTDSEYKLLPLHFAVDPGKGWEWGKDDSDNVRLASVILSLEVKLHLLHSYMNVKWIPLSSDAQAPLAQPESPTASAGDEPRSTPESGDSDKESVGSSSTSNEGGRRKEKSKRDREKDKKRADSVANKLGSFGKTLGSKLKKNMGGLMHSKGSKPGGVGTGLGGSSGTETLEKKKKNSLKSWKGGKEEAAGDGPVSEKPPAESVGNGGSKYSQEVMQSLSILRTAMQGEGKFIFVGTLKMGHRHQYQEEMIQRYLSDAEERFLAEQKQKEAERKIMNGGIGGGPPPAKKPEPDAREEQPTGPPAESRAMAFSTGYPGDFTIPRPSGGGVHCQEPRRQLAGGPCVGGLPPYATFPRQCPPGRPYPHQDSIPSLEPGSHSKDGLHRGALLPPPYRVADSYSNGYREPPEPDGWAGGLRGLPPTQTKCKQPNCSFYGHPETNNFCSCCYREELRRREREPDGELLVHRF

Question: How did the “log2 ratio of Biotin-Ahx-Ub-VS probe labelling” value (from here on “log2 ratio”) turn out when EIF3F (UniProt O00303) was run?
Answer: -0.0817

Question: How did the “log2 ratio” value turn out when OTUD7B (UniProt Q6GQQ9) was run?
Answer: -4.49 (active)

Question: With UniProt Q9UGI0 as the target, how does the “log2 ratio” value read?
Answer: -0.451

Question: How did the “log2 ratio” value turn out when USP46 (UniProt P62068) was run?
Answer: -0.289

Question: BAP1 (UniProt Q92560) was tested. Which “log2 ratio” value did it give?
Answer: -0.416

Question: For UniProt Q5T2D3, which “log2 ratio” value is on record?
Answer: -0.17

Question: For USP24 (UniProt Q9UPU5), which “log2 ratio” value is on record?
Answer: -0.165

Question: UniProt Q70EL2 was tested. Which “log2 ratio” value did it give?
Answer: 0.0417

Same assay, conditions: compound concentration: 200uM; treatment time: 3 h

Question: How did the “log2 ratio” value turn out when EIF3F (UniProt O00303) was run?
Answer: 0.103

Question: For OTUD7B (UniProt Q6GQQ9), which “log2 ratio” value is on record?
Answer: -5.43 (active)

Question: UniProt Q9UGI0 was tested. Which “log2 ratio” value did it give?
Answer: -1.5 (active)

Question: How did the “log2 ratio” value turn out when USP46 (UniProt P62068) was run?
Answer: -0.565

Question: For BAP1 (UniProt Q92560), which “log2 ratio” value is on record?
Answer: -0.818

Question: Which “log2 ratio” value does the source give for UniProt Q5T2D3 here?
Answer: -0.0768

Question: USP24 (UniProt Q9UPU5) was tested. Which “log2 ratio” value did it give?
Answer: -0.557

Question: Which “log2 ratio” value does the source give for UniProt Q70EL2 here?
Answer: -0.242

— the supplement of paper PMC11732987, “Enantioselective OTUD7B fragment discovery through chemoproteomics screening and high-throughput optimisation” (Communications Chemistry, 2025)
